Measured values as given in PubChem BioAssay.

How the values were obtained:
[1] = molecular target: Tumor necrosis factor receptor superfamily member 10B (Homo sapiens) (UniProt O14763); experiment: viability loss of caspase-8 NB7 cells with TRAIL – with/without TRAIL, luminescence panel, confirmation (AID 651596); conditions: NB7 neuroblastoma + caspase-8, TRAIL sensitization, NB7 Caspase-8, with TRAIL, mean of runs, at 10 µM, stronger effect = higher value
[2] = as above; conditions: NB7 neuroblastoma + caspase-8, without TRAIL, NB7 Caspase-8, without TRAIL, mean of runs, at 10 µM
[3] = molecular target: Tumor necrosis factor receptor superfamily member 10B (Homo sapiens) (UniProt O14763); experiment: compound enhancement of TRAIL-induced cell killing – NB7 cells plus caspase-8, luminescence, panel, dose response (AID 652002); conditions: NB7 neuroblastoma +caspase-8, TRAIL sensitization, luminescence viability, NB7+Caspase-8, with TRAIL, run 1; at 12.5 µM (top of the series)
[4] = molecular target: Tumor necrosis factor receptor superfamily member 10B (Homo sapiens) (UniProt O14763); experiment: as above; conditions: NB7 neuroblastoma +caspase-8, TRAIL sensitization, luminescence viability, NB7+Caspase-8, with TRAIL, run 2; at 12.5 µM (top of the series)
[5] = as above; conditions: NB7 neuroblastoma +caspase-8, no TRAIL, compound-alone cytotoxicity counter-screen, luminescence viability, NB7+Caspase-8, run 1; at 12.5 µM (top of the series) unless noted
[6] = as above; conditions: NB7 neuroblastoma +caspase-8, no TRAIL, compound-alone cytotoxicity counter-screen, luminescence viability, NB7+Caspase-8, run 2; at 12.5 µM (top of the series) unless noted

Chain of Tumor necrosis factor receptor superfamily member 10B (Homo sapiens) (O14763 whole entry, looked up): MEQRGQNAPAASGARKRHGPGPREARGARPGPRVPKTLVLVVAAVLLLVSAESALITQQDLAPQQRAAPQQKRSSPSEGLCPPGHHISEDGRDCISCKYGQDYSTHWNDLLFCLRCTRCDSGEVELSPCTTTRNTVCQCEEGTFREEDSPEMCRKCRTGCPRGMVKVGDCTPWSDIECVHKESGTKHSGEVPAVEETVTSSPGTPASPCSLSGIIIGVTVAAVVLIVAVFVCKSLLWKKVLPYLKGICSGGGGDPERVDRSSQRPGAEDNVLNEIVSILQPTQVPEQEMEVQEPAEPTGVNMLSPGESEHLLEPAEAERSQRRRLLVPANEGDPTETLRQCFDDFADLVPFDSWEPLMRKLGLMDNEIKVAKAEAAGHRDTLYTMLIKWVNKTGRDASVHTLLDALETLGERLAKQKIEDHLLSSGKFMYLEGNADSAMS

Structure (SMILES): CC(C)C(=O)Nc1ccc(NC(=O)c2ccccn2)cn1
- activity [1]: 53.6%
- activity [2]: 53%
- activity, % sensitization [3]: 34.7%
- activity, % sensitization [4]: 36.7%
- activity, % sensitization [5]: 8.97%
- activity, % sensitization [6]: 37.8%

Structure (SMILES): COc1ccc(/C(C)=N/Nc2nncc3ccccc23)cc1
- activity [1]: 59.6%
- activity [2]: 49.8%
- activity, % sensitization [3]: 19.4%
- activity, % sensitization [4]: 54.6%
- activity, % sensitization [5]: 27.1%
- activity, % sensitization [6]: 10.8%

Structure (SMILES): COC(=O)c1ccc(/C=C/c2nc3ccccc3c(=O)[nH]2)cc1
- activity [1]: 60.9%
- activity [2]: 52.2%
- activity, % sensitization [3]: -15.3%
- activity, % sensitization [4]: -22.1%
- activity, % sensitization [5]: 2.64%
- activity, % sensitization [6]: -17.7%

Structure (SMILES): CCOc1ccc(-c2nnc(-c3ccccc3)o2)cc1
- activity [1]: 56%
- activity [2]: 47.3%
- activity, % sensitization [3]: 39.4%
- activity, % sensitization [4]: 39.8%
- activity, % sensitization [5]: 11.9%
- activity, % sensitization [6]: -2.15%
